# Data published in ChEMBL document CHEMBL5606460, “ASAP - DENV-2 NS2B-NS3 protease fluorescence single point” (2024).
# Among all 2,000 compounds or so, about 110 (5.5%) showed an effect of 50% or more. The sample as a whole holds a higher share of strong results than the screen did.
# Molecular target: Genome polyprotein (dengue virus type 2) (UniProt P29990)
structure (smiles),measurement,setting,value
NC(=O)c1cccc(NC(=O)[C@@H](NC(=O)c2ccc(Oc3ccc(C(F)(F)F)cc3)cc2)c2ccc(OCc3ccccc3)cc2)c1,inhibition,"Thailand/16681/1984, Concentration 49.5 uM, Number of replicates 2.0, Standard deviation 0.7362133947681709 %",6.2%
same,inhibition,"Thailand/16681/1984, Concentration 99.01 uM, Number of replicates 2.0, Standard deviation 0.5343411171689955 %",12.7%
same,inhibition,"Thailand/16681/1984, Concentration 198.0 uM, Number of replicates 2.0, Standard deviation 1.7800185360663037 %",24.8%
N=C(N)NCCC[C@H](NC(=O)c1nccs1)C(=O)N[C@@H](CCCCN)C(=O)N[C@@H](C(N)=O)c1ccc(OCc2ccc(C(F)(F)F)cc2)cc1,inhibition,"Thailand/16681/1984, Concentration 49.5 uM, Number of replicates 2.0, Standard deviation 0.01715005842126491 %",96.2%
same,inhibition,"Thailand/16681/1984, Concentration 49.5 uM, Number of replicates 2.0, Standard deviation 0.019135343573522066 %",96.1%
same,inhibition,"Thailand/16681/1984, Concentration 49.5 uM, Number of replicates 2.0, Standard deviation 0.03570815875758177 %",95.6%
same,inhibition,"Thailand/16681/1984, Concentration 49.5 uM, Number of replicates 2.0, Standard deviation 0.054562972907415325 %",95.2%
same,inhibition,"Thailand/16681/1984, Concentration 49.5 uM, Number of replicates 2.0, Standard deviation 0.06140896980473687 %",95.7%
same,inhibition,"Thailand/16681/1984, Concentration 49.5 uM, Number of replicates 2.0, Standard deviation 0.10612104410339795 %",97.2%
same,inhibition,"Thailand/16681/1984, Concentration 49.5 uM, Number of replicates 2.0, Standard deviation 0.10687631562871318 %",95.4%
same,inhibition,"Thailand/16681/1984, Concentration 49.5 uM, Number of replicates 2.0, Standard deviation 0.10916370939109642 %",95.9%
same,inhibition,"Thailand/16681/1984, Concentration 49.5 uM, Number of replicates 2.0, Standard deviation 0.11089004430610264 %",91.3%
same,inhibition,"Thailand/16681/1984, Concentration 49.5 uM, Number of replicates 2.0, Standard deviation 0.12066541576232535 %",96.7%
same,inhibition,"Thailand/16681/1984, Concentration 49.5 uM, Number of replicates 2.0, Standard deviation 0.12893024416791762 %",95%
same,inhibition,"Thailand/16681/1984, Concentration 49.5 uM, Number of replicates 2.0, Standard deviation 0.18367124536344298 %",96.2%
same,inhibition,"Thailand/16681/1984, Concentration 49.5 uM, Number of replicates 2.0, Standard deviation 0.22697527774705212 %",95.7%
same,inhibition,"Thailand/16681/1984, Concentration 49.5 uM, Number of replicates 2.0, Standard deviation 0.262397512284336 %",95.2%
same,inhibition,"Thailand/16681/1984, Concentration 49.5 uM, Number of replicates 2.0, Standard deviation 0.3581065989316027 %",96.5%
same,inhibition,"Thailand/16681/1984, Concentration 49.5 uM, Number of replicates 2.0, Standard deviation 0.6751965592419794 %",94.5%
same,inhibition,"Thailand/16681/1984, Concentration 49.5 uM, Number of replicates 4.0, Standard deviation 0.3877656068031149 %",96.3%
same,inhibition,"Thailand/16681/1984, Concentration 49.8 uM, Number of replicates 2.0, Standard deviation 0.008615490185202914 %",98.3%
same,inhibition,"Thailand/16681/1984, Concentration 49.95 uM, Number of replicates 2.0, Standard deviation 0.5898131133050937 %",90.4%
same,inhibition,"Thailand/16681/1984, Concentration 50.0 uM, Number of replicates 2.0, Standard deviation 2.607110988642393 %",82.5%
same,inhibition,"Thailand/16681/1984, Concentration 98.52 uM, Number of replicates 2.0, Standard deviation 0.0007930351015809821 %",99.7%
same,inhibition,"Thailand/16681/1984, Concentration 99.01 uM, Number of replicates 2.0, Standard deviation 0.014371738167426778 %",98.3%
same,inhibition,"Thailand/16681/1984, Concentration 99.01 uM, Number of replicates 2.0, Standard deviation 0.015720437319775387 %",97.7%
same,inhibition,"Thailand/16681/1984, Concentration 99.01 uM, Number of replicates 2.0, Standard deviation 0.019361925031116632 %",97.6%
same,inhibition,"Thailand/16681/1984, Concentration 99.01 uM, Number of replicates 2.0, Standard deviation 0.03515249470681415 %",98%
same,inhibition,"Thailand/16681/1984, Concentration 99.01 uM, Number of replicates 2.0, Standard deviation 0.051056355111308946 %",98.5%
same,inhibition,"Thailand/16681/1984, Concentration 99.01 uM, Number of replicates 2.0, Standard deviation 0.05114267185705925 %",98.8%
same,inhibition,"Thailand/16681/1984, Concentration 99.01 uM, Number of replicates 2.0, Standard deviation 0.05214610402640662 %",98.2%
same,inhibition,"Thailand/16681/1984, Concentration 99.01 uM, Number of replicates 2.0, Standard deviation 0.05969881927955883 %",97.8%
same,inhibition,"Thailand/16681/1984, Concentration 99.01 uM, Number of replicates 2.0, Standard deviation 0.06259043026219424 %",97.6%
same,inhibition,"Thailand/16681/1984, Concentration 99.01 uM, Number of replicates 2.0, Standard deviation 0.0932706385798204 %",98.3%
same,inhibition,"Thailand/16681/1984, Concentration 99.01 uM, Number of replicates 2.0, Standard deviation 0.1268262734902538 %",98.1%
same,inhibition,"Thailand/16681/1984, Concentration 99.01 uM, Number of replicates 2.0, Standard deviation 0.1304084184388917 %",95.2%
same,inhibition,"Thailand/16681/1984, Concentration 99.01 uM, Number of replicates 2.0, Standard deviation 0.16720632611157116 %",97.6%
same,inhibition,"Thailand/16681/1984, Concentration 99.01 uM, Number of replicates 2.0, Standard deviation 0.19540492798887588 %",98.3%
same,inhibition,"Thailand/16681/1984, Concentration 99.01 uM, Number of replicates 2.0, Standard deviation 0.2057251739026474 %",97.9%
same,inhibition,"Thailand/16681/1984, Concentration 99.01 uM, Number of replicates 2.0, Standard deviation 0.39058866931676656 %",97.1%
same,inhibition,"Thailand/16681/1984, Concentration 99.01 uM, Number of replicates 4.0, Standard deviation 0.160745991426317 %",98.2%
same,inhibition,"Thailand/16681/1984, Concentration 99.5 uM, Number of replicates 2.0, Standard deviation 0.012726325201561474 %",99.3%
same,inhibition,"Thailand/16681/1984, Concentration 99.5 uM, Number of replicates 2.0, Standard deviation 0.04880672492519146 %",99.4%
same,inhibition,"Thailand/16681/1984, Concentration 99.9 uM, Number of replicates 2.0, Standard deviation 0.33233565552852545 %",95.1%
same,inhibition,"Thailand/16681/1984, Concentration 100.0 uM, Number of replicates 2.0, Standard deviation 1.0120962127020525 %",91.1%
same,inhibition,"Thailand/16681/1984, Concentration 198.0 uM, Number of replicates 2.0, Standard deviation 0.008588516202155942 %",97.6%
same,inhibition,"Thailand/16681/1984, Concentration 198.0 uM, Number of replicates 2.0, Standard deviation 0.009273655371549035 %",99.3%
same,inhibition,"Thailand/16681/1984, Concentration 198.0 uM, Number of replicates 2.0, Standard deviation 0.015984782353635714 %",99.5%
same,inhibition,"Thailand/16681/1984, Concentration 198.0 uM, Number of replicates 2.0, Standard deviation 0.02043009475977673 %",99%
same,inhibition,"Thailand/16681/1984, Concentration 198.0 uM, Number of replicates 2.0, Standard deviation 0.03091218457183012 %",99%
same,inhibition,"Thailand/16681/1984, Concentration 198.0 uM, Number of replicates 2.0, Standard deviation 0.034661568215359255 %",98.9%
same,inhibition,"Thailand/16681/1984, Concentration 198.0 uM, Number of replicates 2.0, Standard deviation 0.04180427892619749 %",98.9%
same,inhibition,"Thailand/16681/1984, Concentration 198.0 uM, Number of replicates 2.0, Standard deviation 0.05357033033128675 %",99.3%
same,inhibition,"Thailand/16681/1984, Concentration 198.0 uM, Number of replicates 2.0, Standard deviation 0.055172584924276895 %",99.5%
same,inhibition,"Thailand/16681/1984, Concentration 198.0 uM, Number of replicates 2.0, Standard deviation 0.06522309100757873 %",99.1%
same,inhibition,"Thailand/16681/1984, Concentration 198.0 uM, Number of replicates 2.0, Standard deviation 0.07510635839598934 %",99.3%
same,inhibition,"Thailand/16681/1984, Concentration 198.0 uM, Number of replicates 2.0, Standard deviation 0.08009654525967919 %",99.1%
same,inhibition,"Thailand/16681/1984, Concentration 198.0 uM, Number of replicates 2.0, Standard deviation 0.10986503295031769 %",99.2%
same,inhibition,"Thailand/16681/1984, Concentration 198.0 uM, Number of replicates 2.0, Standard deviation 0.15163694309685882 %",99%
same,inhibition,"Thailand/16681/1984, Concentration 198.0 uM, Number of replicates 2.0, Standard deviation 0.1571827940113163 %",98.9%
same,inhibition,"Thailand/16681/1984, Concentration 198.0 uM, Number of replicates 2.0, Standard deviation 0.24491837126989802 %",98.3%
same,inhibition,"Thailand/16681/1984, Concentration 198.0 uM, Number of replicates 4.0, Standard deviation 0.0821711955101111 %",99.2%
same,inhibition,"Thailand/16681/1984, Concentration 295.6 uM, Number of replicates 2.0, Standard deviation 0.015100035709695026 %",100%
same,inhibition,"Thailand/16681/1984, Concentration 295.6 uM, Number of replicates 2.0, Standard deviation 0.020829309708871917 %",99.9%
